Compound activity: PubChem BioAssay, NMMLSC
MEP2-GFP yeast: modulators of MEP2-GFP levels in yeast, primary screen, S. cerevisiae, multiplex flow cytometry, MLPCN library; S. cerevisiae MEP2-GFP strain, 3 h; 100% = DMSO control level; GFP response vs DMSO, % at 10 µM; 330,000 tested, 0.51% active; AID 2016, 2009;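 active means GFP response versus DMSO above a set limit, roughly screen mean plus 3 SD, cut at about 180% in these data; inconclusive means fewer than 70 cells counted for a yeast strain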;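 further: median GFP fluorescence of the barcode-gated MEP2-GFP cells per well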
CIT2-GFP yeast: modulators of CIT2-GFP expression in yeast, primary screen, S. cerevisiae, GFP fusion, multiplex flow cytometry, MLPCN library | GFP response vs DMSO, % at 10 µM | AID 2029, 2009 | 320,000 tested, 0.065% active | S. cerevisiae CIT2-GFP strain, 3 h; 100 means same as DMSO wells;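 active means GFP response relative to DMSO above a set limit, near the screen mean plus 3 SD, cut at about 150% in these data; inconclusive means Fewer than 70 cells measured for a yeast strain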;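 further: ratio of well median GFP fluorescence to mean of DMSO wells on the plate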
RPL19A-GFP yeast: RPL19A-GFP expression modulators in yeast, primary screen, cell-based, S. cerevisiae, multiplex flow cytometry, MLPCN; S. cerevisiae RPL19A-GFP strain, 3 h; hits give low values; percent response vs DMSO, % at 10 µM; 330,000 tested, 0.3% active; AID 2025, 2009;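 active means percent response vs DMSO below 50%; inconclusive means fewer than 70 events counted for the yeast strain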;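 further: median channel GFP fluorescence of the barcoded RPL19A-GFP strain; ratio of sample median GFP to plate DMSO average so 100% = DMSO; lower means less RPL19A-GFP as with rapamycin TOR inhibition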
LAP4-GFP MLPCN: modulators of LAP4-GFP expression in yeast, primary screen, S. cerevisiae, multiplex flow cytometry, MLPCN library; GFP response vs DMSO, % at 10 µM; 320,000 tested, 0.34% active; 3 h; median GFP as percent of DMSO wells;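 active means GFP response vs DMSO above a set limit, about the screen mean plus 3 SD, cut at about 150% in these data; inconclusive means under 70 cell events counted for the yeast strain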
AGP1 TOR yeast: modulators of AGP1-GFP expression in yeast TOR pathway, primary screen, cell-based, multiplex flow cytometry, S. cerevisiae, MLPCN library; AID 2066, 2009; 320,000 tested, 0.02% active; 3 h; GFP as percent of DMSO wells; GFP response vs DMSO, % at 10 µM;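 active means GFP response relative to DMSO above a set limit, near screen average plus 3 SD, cut at about 150% in these data; inconclusive means fewer than 70 cells counted for the yeast strain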;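 further: median GFP channel fluorescence of the gated AGP1 strain per well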
The depositor's hits bear a star; ? = inconclusive; . = no result given; [ ] = dose if it differs, or a comment. An excerpt weighted towards active compounds, which were near 0.93% of everything screened.

SMILES	MEP2-GFP yeast	CIT2-GFP yeast	RPL19A-GFP yeast	LAP4-GFP MLPCN	AGP1 TOR yeast
O=C(CCCOc1ccc(Br)cc1)NCCc1ccc(OC(F)F)cc1	104	106	105	108	105
CN1CCCC1CCNc1ccc2c(=O)c3ccccc3oc2c1 (centres undefined)	342*[may fluoresce violet]	?	44*[may fluoresce violet]	99	37
CN1CCN(C(=O)CSc2nnc(COc3ccccc3)o2)CC1	201*[may fluoresce violet]	?	53	79	?
Cc1ccc(-n2nc3c(c2NC(=O)C2CC2)CS(=O)(=O)C3)cc1	95	94	96	98	96
Nc1nc(SCC(=O)Nc2cc(C(F)(F)F)ccc2N2CCOCC2)n[nH]1	181*	99	95	91	26
CCOc1ccc(NC(=O)CSc2nnnn2C2CC2)cc1S(=O)(=O)N1CCCC1	99	93	94	99	91
Cc1c(C)c2ccc(OCC(=O)N(C)C)c(C)c2oc1=O	482*[may fluoresce violet]	?	49*[may fluoresce violet]	88	?
O=C(O)CSc1nnc(-c2cccc(S(=O)(=O)N3CCOCC3)c2)n1-c1cccc(Cl)c1	?	?	26*[may fluoresce violet]	?	?
CC1C2(C)OCC(C#N)(C(=N)O2)C1(C#N)C#N (centres undefined)	245*[may fluoresce violet]	?	52	82	?
N#C/C(=C/c1ccc(N2CCCCCC2)o1)c1ccc(Cl)cc1	144	105	87	118	32
COc1cc(OC)c(N(C)S(=O)(=O)c2cccc(C(=O)Nc3nccs3)c2)cc1Cl	100	104	97	96	104
Cc1ccc2cc3cc(C(=O)NC4CCCCC4)oc3nc2c1	126	?	29*[may fluoresce violet]	86	?
O=C(Nc1ccc2oc(-c3cccnc3)nc2c1)c1ccc(Br)o1	101	99	100	103	97
Cc1ccccc1NC(=O)C1CCN(c2cc(-c3ccccc3)nc3ncnn23)CC1	257*[may fluoresce violet]	?	60	61	?
COc1ccc2c(c1)c(C(C)=O)c(C)n2-c1ccccc1OC	100	95	80	151*	91
Oc1c(C(c2ccccc2Cl)N2CCCC2)ccc2cccnc12 (centres undefined)	116	96	92	131	90
O=S(=O)(c1ccc(Cl)cc1)c1snnc1-c1ccccc1	110	107	104	165*	.
Nc1[nH]nc2nc3ccccc3cc12	100	93	95	101	96
CCCC1=C(C(=O)OCC)C(c2ccncc2)n2ncnc2N1 (centres undefined)	194*[may fluoresce violet]	?	11*[may fluoresce violet]	80	?
CCOc1cc(CNS(=O)(=O)c2ccc3c(c2)CC(=O)N3C)cc(OCC)c1OCC	95	106	99	98	105
COc1ccc([C@@H]2CC=C(C(=O)O)CN2S(=O)(=O)c2ccc(Cl)cc2)cc1	83	110	96	131	85
Cc1cccc(-c2nsc(SCC(=O)NCC3CCCO3)n2)c1 (centres undefined)	105	101	96	102	99
CC(=O)C[C@H](O)CC(=O)[C@H]1OC(=O)CCCCCCCCc2ccccc21	100	88	88	103	84
COc1ccc(CN2CCN(c3ncccn3)CC2)c(C)c1C	189*	138	89	135	110
CC(=O)Nc1ccc(C2CC(c3ccc(Cl)cc3)=NN2c2ccccc2)cc1 (centres undefined)	181*[may fluoresce violet]	?	83	95	12
SMILES	MEP2-GFP yeast	CIT2-GFP yeast	RPL19A-GFP yeast	LAP4-GFP MLPCN	AGP1 TOR yeast
CC(=O)N1CCc2c(sc(NC(=O)Cc3ccc(C)cc3C)c2C#N)C1	98	99	92	86	90
CCOC(=O)CC(NC(=O)c1cccc2c1C(=O)N(Cc1cccnc1)C2)c1ccc(OC(C)C)cc1 (centres undefined)	114	118	110	104	110
CCN(CC)C(=O)c1sc(NC(=O)c2ccc3c(c2)OCO3)c(C#N)c1C	202*[may fluoresce violet]	?	66	97	24
CC(C)COc1nc2ccccc2nc1C(C#N)C(=O)NC1CCCCC1 (centres undefined)	307*[may fluoresce violet]	?	.	88	30
O=C(CSc1ccccn1)N/N=C/c1cc([N+](=O)[O-])ccc1O	277*[may fluoresce violet]	?	45*[may fluoresce violet]	79	?
OC(COc1ccccc1)CN1CCCCCC1 (centres undefined)	95	93	96	97	101
CSc1nc(-c2ccc(C)cc2)nc(N)c1C#N	95	83	94	93	92
O=c1oc2c(CN3CCN(CCO)CC3)c(O)ccc2cc1-c1ccccn1	?	?	40*[may fluoresce violet]	?	?
CN(C)c1ccc(C(c2ccc(N(C)C)cc2)c2ccc([N+](=O)[O-])cc2)cc1	106	96	101	95	98
CCOc1ccccc1C(C(=O)NC1CCCC1)N(C(=O)c1csnn1)C1CC1 (centres undefined)	110	101	100	97	99
COCCNc1nc2c(-c3cccc(C(F)(F)F)c3)nnn2c2ccccc12	114	97	95	106	94
O=C(COc1ccc2c3c(c(=O)oc2c1)CCC3)N1CCCC1	238*[may fluoresce violet]	?	59	88	?
O=C(O)CCNC(=O)c1ccccc1	95	88	80	226*	95
O=C(Nc1ccc2oc(-c3cccnc3)nc2c1)c1ccco1	89	88	57	202*	70
CCC(NC(C)C)C(O)c1ccc(O)c2[nH]c(=O)ccc12 (centres undefined)	186*[may fluoresce violet]	?	42*[may fluoresce violet]	104	?
CCc1ccc(NC(=O)c2c(C(=O)Nc3ccccc3)sc3nc(C)cc(=O)n23)cc1	90	89	95	107	97
O=[N+]([O-])c1ccc(N(CC(O)CN2CCCCC2)S(=O)(=O)c2ccccc2)cc1 (centres undefined)	521*[may fluoresce violet]	?	64	88	14
Cc1ccc(S(=O)(=O)N(C)CC(=O)NNC(=O)CCC(=O)c2ccc(F)cc2)cc1	108	114	104	95	107
O=C(NCc1cccc2ccsc12)c1cccs1	93	92	94	100	87
Cn1c(N)c(Sc2ccc([N+](=O)[O-])cc2)c(=O)n(C)c1=O	94	98	99	98	102
O/N=C/c1ccc(-c2ccccc2OC(F)(F)F)o1	457*[may fluoresce violet]	?	31*[may fluoresce violet]	71	?
COc1cccc(CC(=O)OC(C)C(=O)Nc2ncc(Cl)cc2Cl)c1 (centres undefined)	86	64	68	170*	83
O=C(ONC1=NCCCCC1)c1ccc(Cl)cc1	351*[may fluoresce violet]	?	.	179*[may fluoresce violet]	44
COc1cccc(NC(=O)Nc2ccc3c(c2)nnn3C)c1	184*	98	60	88	25
CN(C)C(C(=O)NC1CCCCC1)c1ccc(Cl)cc1 (centres undefined)	?	?	13*[may fluoresce violet]	?	?
COCCCNC(=O)CC(NS(=O)(=O)c1ccc(C)cc1)c1ccco1 (centres undefined)	238*[may fluoresce violet]	?	.	92	30
